According to PubChem BioAssay AID1159580 (chemical genetic matrix, 2015):
Among all 5,500 compounds or so, about 2,000 (36%) were called active. Roughly 18% stayed inconclusive and do not appear here. Cut-off read from the data, not from the text of the source: active = normalized growth mostly below about 0.91 (no sharp cut-off); inconclusive = no clear call, values can overlap the other calls; inactive = mostly above about 0.92. The list shows a part of the results.

Test: chemical genetic growth profiling, strain panel (AID 1159580);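 note: tested at 20 µM; growth read once vehicle control cultures reached saturation at 30 °C; 1 = growth at the plate median or of vehicle wells; lower values mean less growth of the strain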
Conditions: S. cerevisiae deletion strains, growth OD
[1] = locus YAL021C, strain ccr4, stronger effect = lower value
[2] = locus YAL026C, strain drs2, stronger effect = lower value
[3] = locus YAL030W, strain snc1, stronger effect = lower value
[4] = locus YBL061C, strain skt5, stronger effect = lower value
[5] = locus YBR009C, strain hhf1, stronger effect = lower value
[6] = locus YBR023C, strain chs3, stronger effect = lower value
[7] = locus YBR171W, strain sec66, stronger effect = lower value
[8] = locus YBR231C, strain swc5, stronger effect = lower value
[9] = locus YBR279W, strain paf1, stronger effect = lower value
[10] = locus YCL011C, strain gbp2, stronger effect = lower value
[11] = locus YCL016C, strain dcc1, stronger effect = lower value
[12] = locus YCL061C, strain MRC1, stronger effect = lower value
[13] = locus YCL069W, strain vba3, stronger effect = lower value
[14] = locus YCR088W, strain abp1, stronger effect = lower value
[15] = locus YDL005C, strain med2, stronger effect = lower value
[16] = locus YDL040C, strain nat1, stronger effect = lower value
[17] = locus YDR001C, strain nth1, stronger effect = lower value
[18] = locus YDR069C, strain doa4, stronger effect = lower value
[19] = locus YDR137W, strain rgp1, stronger effect = lower value
[20] = locus YDR159W, strain sac3, stronger effect = lower value
[21] = locus YDR297W, strain sur2, stronger effect = lower value
[22] = locus YDR334W, strain swr1, stronger effect = lower value
[23] = locus YDR335W, strain msn5, stronger effect = lower value
[24] = locus YDR392W, strain spt3, stronger effect = lower value
[25] = locus YEL003W, strain gim4, stronger effect = lower value
[26] = locus YEL037C, strain rad23, stronger effect = lower value
[27] = locus YEL061C, strain CIN8 (second series), stronger effect = lower value
[28] = locus YER015W, strain faa2, stronger effect = lower value
[29] = locus YER016W, strain bim1, stronger effect = lower value
[30] = locus YER111C, strain swi4, stronger effect = lower value
[31] = locus YER155C, strain BEM2 (second series), stronger effect = lower value
[32] = locus YFR010W, strain ubp6, stronger effect = lower value
[33] = locus YGL167C, strain pmr1, stronger effect = lower value
[34] = locus YGL173C, strain kem1, stronger effect = lower value
[35] = locus YGL227W, strain vid30, stronger effect = lower value
[36] = locus YGL240W, strain doc1, stronger effect = lower value
[37] = locus YGL253W, strain hxk2, stronger effect = lower value
[38] = locus YHR013C, strain ard1, stronger effect = lower value
[39] = locus YHR027C, strain rpn1, stronger effect = lower value
[40] = locus YHR142W, strain chs7, stronger effect = lower value
[41] = locus YJL092W, strain hpr5, stronger effect = lower value
[42] = locus YJL095W, strain BCK1 (second series), stronger effect = lower value
[43] = locus YJL115W, strain asf1, stronger effect = lower value
[44] = locus YJL129C, strain trk1, stronger effect = lower value
[45] = locus YJL154C, strain vps35, stronger effect = lower value
[46] = locus YJL164C, strain tpk1, stronger effect = lower value
[47] = locus YJL166W, strain qcr8, stronger effect = lower value
[48] = locus YJL187C, strain SWE1, stronger effect = lower value
[49] = locus YKL160W, strain elf1, stronger effect = lower value
[50] = locus YKR026C, strain gcn3, stronger effect = lower value
[51] = locus YKR091W, strain srl3, stronger effect = lower value
[52] = locus YLL001W, strain dnm1, stronger effect = lower value
[53] = locus YLL026W, stronger effect = lower value
[54] = locus YLL041C, strain sdh2, stronger effect = lower value
[55] = locus YLR027C, strain aat2, stronger effect = lower value
[56] = locus YLR221C, strain rsa3, stronger effect = lower value
[57] = locus YLR258W, strain gsy2, stronger effect = lower value
[58] = locus YLR262C, strain YPT6 (second series), stronger effect = lower value
[59] = locus YLR320W, strain mms22, stronger effect = lower value
[60] = locus YLR342W, strain FKS1, stronger effect = lower value
[61] = locus YLR357W, strain rsc2, stronger effect = lower value
[62] = locus YLR370C, strain arc18, stronger effect = lower value
[63] = locus YLR384C, strain iki3, stronger effect = lower value
[64] = locus YML120C, strain ndi1, stronger effect = lower value
[65] = locus YMR058W, strain fet3, stronger effect = lower value
[66] = locus YMR125W, strain sto1, stronger effect = lower value
[67] = locus YMR129W, stronger effect = lower value
[68] = locus YMR205C, strain PFK2, stronger effect = lower value
[69] = locus YMR231W, strain pep5, stronger effect = lower value
[70] = locus YNL071W, strain lat1, stronger effect = lower value
[71] = locus YNL209W, strain ssb2, stronger effect = lower value
[72] = locus YNL248C, strain rpa49, stronger effect = lower value
[73] = locus YNL322C, strain KRE1 (second series), stronger effect = lower value
[74] = locus YNR049C, strain mso1, stronger effect = lower value
[75] = locus YOR001W, strain rrp6, stronger effect = lower value
[76] = locus YOR070C, strain gyp1, stronger effect = lower value
[77] = locus YOR080W, strain dia2, stronger effect = lower value
[78] = locus YOR083W, strain WHI5, stronger effect = lower value
[79] = locus YOR106W, strain vam3, stronger effect = lower value
[80] = locus YOR265W, strain rbl2, stronger effect = lower value
[81] = locus YOR270C, strain vph1, stronger effect = lower value
[82] = locus YOR290C, strain snf2, stronger effect = lower value
[83] = locus YPL051W, strain arl3, stronger effect = lower value
[84] = locus YPL078C, strain atp4, stronger effect = lower value
[85] = locus YPL106C, strain sse1, stronger effect = lower value
[86] = locus YPL240C, strain hsp82, stronger effect = lower value

Measured: normalized growth

CC(=O)OCC(=O)[C@@]1(O)CCC2C3CC[C@@H]4C[C@H](O)CC[C@]4(C)C3C(=O)C[C@@]21C (some centres not stated)
inactive: [1] 1.02 | [2] 1.01 | [3] 1.02 | [4] 1.03 | [5] 1.03 | [6] 1.02 | [7] 1.03 | [8] 1.02 | [9] 1.03 | [10] 1.04 | [11] 1.04 | [12] 1.03 | [13] 1.01 | [14] 1.01 | [15] 1.02 | [16] 1.02 | [17] 1.01 | [18] 1.02 | [19] 1.06 | [20] 1.01 | locus YDR195W, strain ref2 0.988 | [21] 1.01 | [22] 1.01 | [23] 1.01 | [24] 0.983 | [25] 1.01 | [26] 1 | [27] 1.01 | [28] 1.01 | [29] 1.02 | [30] 1.02 | [31] 1.03 | [32] 1.01 | [33] 1.01 | [34] 1.03 | [35] 1.02 | [36] 1.03 | [37] 1.01 | [38] 1.03 | [39] 1.01 | [40] 1.02 | [41] 1.01 | [42] 1.02 | [43] 1.02 | [44] 1.05 | [45] 1.01 | [46] 1.03 | [47] 1.03 | [48] 1.02 | [49] 1.03 | [50] 1.01 | [51] 1.02 | [52] 1.03 | [53] 1.02 | [54] 1.01 | [55] 1.02 | [56] 1.05 | [57] 1.02 | [58] 1.04 | [59] 1.07 | [60] 1.01 | [61] 1.03 | [62] 1.02 | [63] 1.02 | [64] 1.01 | [65] 1.01 | [66] 1.02 | [67] 1.01 | [68] 1.03 | [69] 1.01 | [70] 1.02 | [71] 1.02 | [72] 1.01 | [73] 1.03 | [74] 1.01 | [75] 1.01 | [76] 1.02 | [77] 1.02 | [78] 1.04 | [79] 1.02 | [80] 1.02 | [81] 1.03 | [82] 1 | [83] 1.02 | [84] 1.02 | [85] 1.07 | [86] 1.02

CC(=O)[C@H]1CCC2C3CC=C4C[C@@H](OC(=O)CCC(=O)O)CC[C@]4(C)C3CC[C@@]21C (some centres not stated)
active: [5] 0.899 | [19] 0.556 | [24] 0.466 | [31] 0.842 | [34] 0.898 | [44] 0.804 | [58] 0.57 | [59] 0.796 | [64] 0.9 | [68] 0.822 | [70] 0.845
inactive: [1] 0.975 | [2] 0.913 | [3] 0.969 | [4] 0.964 | [6] 0.96 | [7] 0.898 | [8] 0.975 | [9] 0.961 | [10] 0.957 | [11] 0.965 | [12] 0.962 | [13] 0.983 | [14] 0.966 | [15] 0.941 | [16] 0.973 | [17] 0.971 | [18] 0.966 | [20] 0.943 | locus YDR195W, strain ref2 1.03 | [21] 0.95 | [22] 0.989 | [23] 0.977 | [25] 0.968 | [26] 0.972 | [27] 0.97 | [28] 0.985 | [29] 0.969 | [30] 0.953 | [32] 0.966 | [33] 0.928 | [35] 0.973 | [36] 0.939 | [37] 0.971 | [38] 0.941 | [39] 0.978 | locus YHR030C, strain SLT2, stronger effect = lower value 0.997 | locus YHR079C, strain IRE1, stronger effect = lower value 0.974 | [40] 0.932 | [41] 0.966 | [42] 0.971 | locus YJL095W, strain BCK1, stronger effect = lower value 0.913 | [43] 0.99 | [45] 0.988 | [46] 0.955 | [47] 0.929 | [48] 0.968 | locus YJR066W, strain TOR1, stronger effect = lower value 0.942 | [49] 0.951 | [50] 0.962 | [51] 0.968 | [52] 0.948 | [53] 0.974 | [54] 0.985 | [55] 0.978 | locus YLR113W, strain HOG1, stronger effect = lower value 0.855 | [56] 0.967 | [57] 0.956 | [60] 0.955 | [61] 0.989 | [62] 0.942 | [63] 0.97 | [65] 0.963 | [66] 0.938 | [67] 0.968 | [69] 0.975 | locus YNL183C, strain NPR1, stronger effect = lower value 0.927 | [71] 0.969 | [72] 0.988 | [73] 0.969 | [74] 0.973 | [75] 0.952 | [76] 0.959 | [77] 0.95 | [78] 0.974 | [79] 0.953 | locus YOR231W, strain MKK1, stronger effect = lower value 0.961 | [80] 0.981 | [81] 0.91 | [82] 0.908 | [83] 0.973 | [84] 0.956 | [85] 1 | [86] 0.971 | locus YPL256C, strain CLN2, stronger effect = lower value 0.991
